ADAM10 inh: inhibits human ADAM10; O14672; recombinant ADAM10, EDANS/DABCYL FRET peptide cleavage, 3 h; inhibition, % at 7 µM; 370,000 tested, 0.62% active;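 active = inhibition above a per-campaign cutoff equal to the mean of compounds falling between control-based bounds plus 3 SD, cut at about 20% in these data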
Target sequence (O14672 214-748 limits assumed): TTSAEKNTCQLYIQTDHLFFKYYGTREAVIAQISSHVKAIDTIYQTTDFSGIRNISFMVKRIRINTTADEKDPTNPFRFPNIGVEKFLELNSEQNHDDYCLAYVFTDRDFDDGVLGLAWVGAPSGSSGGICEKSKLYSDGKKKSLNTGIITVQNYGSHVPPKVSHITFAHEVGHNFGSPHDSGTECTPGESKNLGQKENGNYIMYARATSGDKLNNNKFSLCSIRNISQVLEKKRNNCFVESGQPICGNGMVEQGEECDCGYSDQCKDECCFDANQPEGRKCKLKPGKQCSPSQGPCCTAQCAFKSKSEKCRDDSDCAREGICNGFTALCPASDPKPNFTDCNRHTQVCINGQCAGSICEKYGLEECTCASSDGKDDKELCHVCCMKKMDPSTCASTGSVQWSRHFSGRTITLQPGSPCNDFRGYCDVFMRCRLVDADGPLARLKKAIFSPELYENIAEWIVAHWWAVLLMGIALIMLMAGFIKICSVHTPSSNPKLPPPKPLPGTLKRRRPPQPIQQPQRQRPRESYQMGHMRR
GRIN3A LBD mod: modulators (binders) of human NR3A ligand-binding domain | NR3A LBD differential scanning fluorimetry, Tm shift; 0% = protein alone, 100% = glycine-bound protein | Tm shift relative to glycine control, % at 25 µM | 340,000 tested, 2.5% active;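 active = melting temperature shift of at least 10% of the positive control shift, at one fixed dose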
ADAM17 inh: inhibits human ADAM17; P78536; recombinant ADAM17, EDANS/DABCYL FRET peptide cleavage; inhibition, % at 6.95 µM; 370,000 tested, 0.83% active; AID 720648;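 active = inhibition above the mean of compounds lying between control limits plus 3 SD, set per campaign, cut at about 8.5% in these data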
aDG glyco act: alpha-DG glycosylation activation. activation, % at 10 µM. 360,000 tested, 0.22% active. AID 624168. Pro5-aDG cells, alpha-DG glycosylation AlphaScreen (IIH6); 0% Pro5, 100% B10-LARGE cell signal;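 active = activation of at least 8% versus controls, or a plate z-score of at least 8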;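 note: Pro5 are CHO cells carrying HIG-tagged alpha-DG that lacks glycosylation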
FAS TE block: inhibitors of human fatty acid synthase thioesterase domain | 360,000 tested, 0.67% active | inhibition, % at 15 µM | P49327 | recombinant FAS-TE, OMFH fluorogenic substrate, fluorescence endpoint;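 active = compounds whose normalised, plate-corrected inhibition of enzyme fluorescence in the single-dose primary screen is 50% or more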
A number is an active result. The list is not random: actives were taken first. Their share in the collection is about 4%.

For Cc1ccc(C(=O)Nc2nc(COc3ccccc3)cs2)s1 the results were ADAM10 inh inactive, GRIN3A LBD mod 29.4, ADAM17 inh inactive, aDG glyco act inactive and FAS TE block inactive.
CCCOc1ccc(CNC(=S)N/N=C/c2ccc([N+](=O)[O-])cc2)cc1 was read as ADAM10 inh inactive, GRIN3A LBD mod 11.3, ADAM17 inh inactive, aDG glyco act inactive and FAS TE block inactive.
`CCOc1ccc(/C=N/NC(=O)c2[nH]c3ccc(C)cc3c2C)cc1` gave ADAM10 inh inactive, GRIN3A LBD mod 26, ADAM17 inh inactive, aDG glyco act inactive and FAS TE block inactive.
Screening O=C(NNS(=O)(=O)c1ccc(Br)cc1)NC1CCCCC1 returned ADAM10 inh inactive, GRIN3A LBD mod 13.0, ADAM17 inh inactive, aDG glyco act inactive and FAS TE block inactive.
Cc1cc(NC(=O)/C=C/c2cccc(Cl)c2)n(-c2nc3ccccc3[nH]2)n1 was read as ADAM10 inh inactive, GRIN3A LBD mod 10.7, ADAM17 inh inactive, aDG glyco act inactive and FAS TE block inactive.
Screening C[C@H](CO)N1C[C@H](C)[C@@H](CN(C)C(=O)Nc2ccc(C(C)(C)C)cc2)OCc2cnnn2CCCC1=O returned ADAM10 inh inactive, ADAM17 inh inactive, aDG glyco act inactive and FAS TE block inactive.
Oc1ccc(-c2csc(Nc3ccccn3)n2)cc1O was read as ADAM10 inh inactive, GRIN3A LBD mod 33.4, ADAM17 inh inactive, aDG glyco act inactive and FAS TE block inactive.
For O=C(N/N=C/c1cccc(O)c1)c1ccc(COc2ccccc2Br)cc1 the results were ADAM10 inh inactive, GRIN3A LBD mod 35, ADAM17 inh inactive, aDG glyco act inactive and FAS TE block inactive.
Screening COc1ccc(-c2nc(NC(=O)c3ccc(OCC(=O)Nc4ccc(F)cc4)c(OC)c3)sc2C)cc1 returned ADAM10 inh inactive, GRIN3A LBD mod 11, ADAM17 inh inactive, aDG glyco act inactive and FAS TE block inactive.
COc1cc(/C=N/NC(=O)c2sc(N)c(C#N)c2C)cc(Br)c1O was read as ADAM10 inh inactive, GRIN3A LBD mod 16, ADAM17 inh inactive, aDG glyco act inactive and FAS TE block inactive.
`Cc1nn(Cc2noc(C(=O)NCCc3ccccn3)n2)c(C)c1Br` gave ADAM10 inh inactive, GRIN3A LBD mod inactive, ADAM17 inh inactive, aDG glyco act inactive and FAS TE block inactive.
`CCCCOC(=O)C1CN(c2ccccc2)N=C1C(=O)OCC` (configuration not stated) gave ADAM10 inh inactive, GRIN3A LBD mod 15, ADAM17 inh inactive, aDG glyco act inactive and FAS TE block inactive.
O=C(Nc1cccc2ncccc12)c1cccc(F)c1 was read as ADAM10 inh inactive, GRIN3A LBD mod inactive, ADAM17 inh inactive, aDG glyco act inactive and FAS TE block inactive.
For CCOc1ccc(-c2cccc(NS(=O)(=O)c3cc([N+](=O)[O-])ccc3C)c2)nn1 the results were ADAM10 inh inactive, GRIN3A LBD mod 10.5, ADAM17 inh inactive, aDG glyco act inactive and FAS TE block inactive.
`Cc1ccc(S(=O)(=O)/C(C#N)=C/c2c(N3CC(C)OC(C)C3)nc3c(C)cccn3c2=O)cc1` (configuration not stated) gave ADAM10 inh inactive, GRIN3A LBD mod inactive, ADAM17 inh inactive, aDG glyco act inactive and FAS TE block 56.
CSc1ccccc1OCc1cc(C(=O)N(C)C(C)c2nc(C)cs2)no1 (configuration not stated) was read as ADAM10 inh inactive, GRIN3A LBD mod inactive, ADAM17 inh inactive, aDG glyco act inactive and FAS TE block inactive.
`O=C(Nc1ccc([N+](=O)[O-])cc1)Nc1ccc2[nH]c(=O)[nH]c2c1` gave ADAM10 inh inactive, GRIN3A LBD mod 24, ADAM17 inh inactive, aDG glyco act inactive and FAS TE block inactive.
`Cc1[nH]n(-c2ccccc2)c(=O)c1C1(C(F)(F)F)C(=O)N(c2ccccc2)C2=C1C(=O)CC(C)(C)C2` (configuration not stated) gave ADAM10 inh inactive, GRIN3A LBD mod 13, ADAM17 inh inactive, aDG glyco act inactive and FAS TE block inactive.
For C=CCNC(=O)c1ccc(-c2nc(-c3ccc(Cl)c(Cl)c3)cs2)cc1 the results were ADAM10 inh inactive, GRIN3A LBD mod 31, ADAM17 inh inactive, aDG glyco act inactive and FAS TE block inactive.
CCNC(=S)N(Cc1cccs1)Cc1cc2cc(OCC)ccc2[nH]c1=O was read as ADAM10 inh inactive, GRIN3A LBD mod inactive, ADAM17 inh inactive, aDG glyco act inactive and FAS TE block inactive.
For CCCc1nc(SCC(=O)Nc2nnc(SCC)s2)c2c(=O)n(C)c(=O)n(C)c2n1 the results were ADAM10 inh inactive, GRIN3A LBD mod inactive, ADAM17 inh inactive, aDG glyco act inactive and FAS TE block inactive.

High-throughput results (PubChem BioAssay)
